The target in assay [1] is Tumor necrosis factor receptor superfamily member 10B (Homo sapiens) (UniProt O14763). In words: caspase-8 TRAIL sensitization, hit retest, confirmation, cell-based, NB7+caspase-8, with/without TRAIL, luminescence panel (AID 651596). To be noted: NB7 neuroblastoma + caspase-8, TRAIL sensitization, luminescence viability, with TRAIL, mean of runs, at 10 µM, stronger effect = higher value.

Assay in assay [2]: as above
Conditions: NB7 neuroblastoma + caspase-8, without TRAIL, luminescence viability, without TRAIL, mean of runs, at 10 µM; in the data active means activity above about 50%; inactive means the rest.

Tumor necrosis factor receptor superfamily member 10B (Homo sapiens), sequence (O14763 whole entry, looked up): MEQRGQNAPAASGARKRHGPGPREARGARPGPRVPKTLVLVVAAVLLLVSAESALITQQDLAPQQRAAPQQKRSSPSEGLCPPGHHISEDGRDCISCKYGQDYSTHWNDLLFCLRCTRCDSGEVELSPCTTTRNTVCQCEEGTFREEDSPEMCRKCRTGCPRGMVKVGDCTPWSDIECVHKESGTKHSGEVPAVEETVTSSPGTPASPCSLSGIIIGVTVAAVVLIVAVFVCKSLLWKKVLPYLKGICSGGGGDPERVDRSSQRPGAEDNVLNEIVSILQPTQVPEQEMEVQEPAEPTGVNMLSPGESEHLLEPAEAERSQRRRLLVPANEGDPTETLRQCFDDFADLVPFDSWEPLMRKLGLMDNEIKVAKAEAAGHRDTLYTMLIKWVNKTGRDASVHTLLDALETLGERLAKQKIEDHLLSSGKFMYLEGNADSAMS

Consider `Cc1ccc(O)c(-c2cc(-c3ccc(F)cc3)no2)c1`, for which the values for the activity in assay [1] and in assay [2] were 71.2% and 57.8%, respectively.

Consider `Cc1onc(-c2ccccc2Cl)c1C(=O)O/N=C(\N)c1ccccc1`, for which the activity in assay [1] amounted to 99%; in assay [2], 98.1%.

Regarding `c1ccc(-n2nnc3c(N4CCOCC4)ncnc32)cc1`, the activity in assay [1] and in assay [2] was 74.7% in each case.

With `Cc1ccc2cc(NC(=O)c3cccc(F)c3)ccc2n1`, the values for the activity in assay [1] and in assay [2] were 21.3% and 10.6%, respectively.

Regarding `CC(C)NC(=O)c1ccc2c3n(nc2c1)-c1ccccc1CO3`, the activity in assay [1] was 95.8%; in assay [2], 95.5%.

On to `O=C(Nc1ccc(N2CCN(C(=O)c3ccccc3)CC2)cc1)c1cc2ccccc2o1`, for which the results for the activity in assay [1] and in assay [2] were 70.8% and 50.3%, respectively.

`Cc1cc(Br)ccc1OCCCCNCCO`: the figures for the activity in assay [1] and in assay [2] were 28.1% and 41.9%, respectively.

As for `CNc1nnc(-c2ccc(N(C)C)cc2)s1`, the activity in assay [1] is 73.4%; in assay [2], 61.2%.

On to `Cc1ccc(C2=NN(C(=O)CCl)C(c3cccs3)C2)o1` (stereo not drawn), for which the activity in assay [1] was determined as 99.6%; in assay [2], 99.1%.

For the molecule `Nc1c(-c2ccccc2)cnc2cc(-c3ccccc3)nn12`, the activity was 73% in assay [1] and 67.4% in assay [2].

As for `CCOc1ccc(C(=O)N/N=C/c2ccccc2[N+](=O)[O-])cc1`, the activity in assay [1] is 68%; in assay [2], 62.8%.

Consider `Cc1nn(-c2ccccc2)c(C)c1/C=N/NC(=O)c1cc(-c2ccc(Cl)s2)[nH]n1`, for which the figures for the activity in assay [1] and in assay [2] were 70.1% and 72.8%, respectively.

Turning to `CN(C)c1ccc(C(=O)Nc2nc3c(s2)CCCC3)cc1`, the activity came out at 51.9% in assay [1] and 48.6% in assay [2].

With `Cc1ccccc1-c1nc2sc3c(c2c(=O)n1N)CCCC3`, the activity turned out to be 44% in assay [1] and 46% in assay [2].

On to `O=C(OCn1ncc(Cl)c(Cl)c1=O)c1cccc(C(F)(F)F)c1`, for which the activity is 99.2% in assay [1] and 99.3% in assay [2].

For the molecule `CCCNC(=O)c1ccc(-c2nc3ccccc3s2)s1`, the results for the activity in assay [1] and in assay [2] were 87.8% and 83.5%, respectively.

`CCc1ccc(C2=NNC(=Nc3cccc(S(=O)(=O)N(C)C)c3)SC2)cc1`: the activity is 76.8% in assay [1] and 75% in assay [2].

As for `O=C(CSc1nnc(NC(=O)c2ccc3c(c2)OCO3)s1)NCc1ccco1`, the activity in assay [1] turned out to be 85.4%; in assay [2], 83.7%.

`COc1ccc(C(=O)NNC(=S)NC(=O)/C=C/c2cccs2)cc1`: the activity in assay [1] was found to be 36.2%; in assay [2] it was 42.2%.

For the molecule `CC(C)(C)OC[C@H](NC(=O)c1[nH]cnc1C(=O)Nc1ccccc1F)C(=O)OC(C)(C)C`, the activity in assay [1] was 55.4%; in assay [2], 59.2%.

On to `COc1oc(C(=O)NC2CCCCC2)c(-c2ccc(Cl)cc2)c1S(=O)(=O)c1ccccc1`, for which the activity in assay [1] worked out at 97.8%; in assay [2], 96.8%.

Consider `COc1cc(OC)cc(-c2cc3ccc(F)cc3cn2)c1`, for which the activity in assay [1] came to 65.9%; in assay [2] it was 60.2%.

Turning to `Cc1ccccc1C(=O)O/N=C(\N)c1ccncc1`, the activity was found to be 61.6% in assay [1] and 76.3% in assay [2].

As to `Cc1ccc(C(=O)O/N=C(\N)c2ccc(Br)cc2)cc1C`, the activity in assay [1] amounted to 82.5%; in assay [2] it was 88.2%.

As to `c1ccc(/N=C2\N=C(Nc3ccccn3)c3ccccc32)nc1`, the values for the activity in assay [1] and in assay [2] were 40% and 48.8%, respectively.

For `COc1ccc(/C=N/Nc2cc(OC)ncn2)cc1`, the values for the activity in assay [1] and in assay [2] were 53.9% and 40.8%, respectively.

Turning to `CC(C)(C)NCCC(O)c1cc(C(F)(F)F)nc2c(C(F)(F)F)cccc12` (stereo not drawn), the results for the activity in assay [1] and in assay [2] were 97.5% and 96.7%, respectively.

As for `C#Cc1ccc([C@H]2C=C(C(=O)Nc3ccccc3)O[C@@H](OCc3ccc(CO)cc3)C2)cc1`, the activity was 92% in assay [1] and 93.4% in assay [2].

In the case of `Cc1ccc(-c2cc(C(=O)N3CCCC3)no2)cc1`, the activity in assay [1] was determined as 73.3%; in assay [2], 67%.

In the case of `Cc1nc(N)nc(N)c1CCCc1ccc(Cl)c(Cl)c1`, the activity in assay [1] worked out at 69.6%; in assay [2], 74.8%.

Regarding `N/C(=N\OC(=O)c1ccccc1)c1ccn[nH]1`, the activity in assay [1] was 68.7%; in assay [2], 68.1%.

Regarding `O=C(N/N=C/c1ccc([N+](=O)[O-])o1)c1cc(-c2ccc(-c3ccccc3)cc2)nc2ccccc12`, the activity in assay [1] was found to be 85.8%; in assay [2], 89.3%.

Take `CSCCC(NC(=O)c1ccc(Cl)c([N+](=O)[O-])c1)C(=O)N1CCN(C/C=C/c2ccccc2)CC1` (stereo not drawn): the figures for the activity in assay [1] and in assay [2] were 36.3% and 24.4%, respectively.

On to `CN(NC(=O)C(C)(C)C)c1nc(-c2ccccc2)nnc1C(F)(F)F`, for which the activity was 43.9% in assay [1] and 55.6% in assay [2].

Regarding `Cc1nc2cc(NC(=O)N3c4ccccc4CC3C)ccc2n1C` (stereo not drawn), the results for the activity in assay [1] and in assay [2] were 71.9% and 70.6%, respectively.

On to `OCC1OC(n2cnc3c(SCc4ccccc4)ncnc32)C(O)C1O` (stereo not drawn), for which the activity amounted to 59.9% in assay [1] and 67.1% in assay [2].

As for `CCCCCCCCCCCCCCCC[N+](C)(C)CCl`, the activity in assay [1] was determined as 96%; in assay [2], 94.3%.

With `C=Cc1ccc(Cn2c(C)c(C(=O)NCc3ccc(Cl)c(Cl)c3)sc2=O)cc1`, the figures for the activity in assay [1] and in assay [2] were 91.2% and 68%, respectively.

`Clc1ccccc1Nc1nnc(-c2ccncc2)s1`: the activity in assay [1] was 61.3%; in assay [2] it was 63.3%.

Regarding `CCCOc1ccc(-c2cn3ccccc3n2)cc1`, the activity came out at 92.7% in assay [1] and 91.2% in assay [2].

With `CCSc1ccc(-c2cc(NC=O)c3ncc(-c4cccc(C(=O)NCCN(C)C)c4)n3c2)cc1`, the activity in assay [1] stood at 50.4%; in assay [2], 87.7%.

As to `NC(Cc1ccc(C(F)(F)F)cc1)c1csc(NC(=O)Nc2ccccc2Oc2ccccc2)n1` (stereo not drawn), the results for the activity in assay [1] and in assay [2] were 75.1% and 93.7%, respectively.

With `Cc1ccc(NC(=O)c2ccc(CSc3nnnn3C)cc2)cc1`, the activity in assay [1] was 44.9%; in assay [2], 37.7%.

For the molecule `Nc1nc(N)c2cc(S(=O)(=O)c3cccc(C(F)(F)F)c3)ccc2n1`, the activity stood at 60.4% in assay [1] and 76.5% in assay [2].

The record behind these values is PubChem BioAssay.
